# “And” between values parts separate entries of the source, which are not always exact repeats. Identical values can stand only once. Results filed as inconclusive are left out. The source made the active and inactive calls. Cut-off read from the data, not from the text of the source, unless noted: active = inhibition above about 80%; inactive = the rest.
# Tests used:
# [1] = growth inhibition, single agents and combos, LFS_MB_1R, cell-based, cisplatin or BGB combos, synergistic combos for chromothripsis tumors (AID 1671452); details: LFS_MB_1R medulloblastoma cells, stronger effect = higher value;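 note: cells exposed for 96 hours before readout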
# [2] = growth inhibition, single agents and combos, CRL2098, cell-based, BGB or cisplatin IC20 combos, synergistic combos for chromothripsis tumors (AID 1671454); details: CRL2098 osteosarcoma cells, drug combinations, stronger effect = higher value;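 note: cells exposed for 96 h before readout; 0% = vehicle DMSO and 100% = killing by high DMSO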
# [3] = growth inhibition, single agents and combos, HD-MB03, cell-based, BGB or cisplatin IC20 combos, synergistic combos for chromothripsis tumors (AID 1671455; in the data active = inhibition above about 83%;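 note: 0% = vehicle DMSO and 100% = high DMSO as cytotoxic control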); details: HD-MB03 medulloblastoma cells, stronger effect = higher value
# [4] = growth inhibition, single agents and combos, UWB1.289, cell-based, BGB or cisplatin combos, synergistic combos for chromothripsis tumors (AID 1671456); details: UWB1.289 ovarian carcinoma cells, stronger effect = higher value;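 note: cells exposed to compound for four days; 0% = vehicle DMSO and 100% = killing by high DMSO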
# [5] = growth inhibition, single agents and combos, LFS_MB_2R, cell-based, cisplatin combos, synergistic combos for chromothripsis tumors (AID 1671457); details: LFS_MB_2R medulloblastoma cells, stronger effect = higher value;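 note: cells exposed to compound for four days before readout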
# [6] = growth inhibition, MDA-MB-436, cell-based, BGB or cisplatin combos, synergistic combos for chromothripsis tumors (AID 1671458; call rule not given here;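 note: cells exposed for 96 hours; 0% = vehicle DMSO and 100% = killing by high DMSO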); details: MDA-MB-436 breast carcinoma growth inhibition, drug combinations, stronger effect = higher value
# [7] = UWB1.289_BRCA1 ovarian cancer growth, cell-based, BGB or cisplatin combinations (AID 1671459); details: UWB1.289 BRCA1 ovarian carcinoma, drug combinations, stronger effect = higher value
# [8] = drug combination toxicity in non-malignant astrocytes – cell-based, BGB or cisplatin IC20 combos, cytotoxicity control for chromothriptic childhood tumor combination screen (AID 1671460); details: Human astrocytes, viability inhibition, drug combinations, at 0.5 µM, stronger effect = higher value;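 note: cells exposed to compounds for 96 hours before viability readout; 0% = vehicle and 100% = killing control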
# [9] = BT084 cell growth, single and combined drugs, ICGC_MB145, cisplatin and BGB IC40 combos (AID 1671461); details: BT084 medulloblastoma cells, drug combinations, stronger effect = higher value;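 note: cells exposed to drugs for 96 hours; 0% = vehicle DMSO and 100% = high DMSO full killing control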
# [10] = RCMB18 cell growth, single agent and combined, cisplatin and BGB IC40 combos (AID 1671462); details: RCMB18 medulloblastoma cells, stronger effect = higher value;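 note: cells exposed to compound for four days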
# [11] = CRL1545 cell growth, single agent and combined, cisplatin and BGB IC20 combos (AID 1671464); details: CRL1545 osteosarcoma cells, stronger effect = higher value;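 note: cells exposed to compound for 96 hours before readout; 0% = vehicle DMSO and 100% = high DMSO killing control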
# [12] = compounds altering HSF1 focus formation in cells – imaging, Selleck Cancer Library (AID 1347162; in the data active = plate-normalised HSF1 focus index below about 0.46); details: human cells, HSF1 nuclear foci imaging, at 10 µM; SSMD: measured here: HSF1 foci SSMD mean; cell count: measured here: cell number; plate-normalised HSF1 focus index: stronger effect = lower value
# [13] = rescue of PC12 cells from polyQ htt toxicity – LDH release (AID 1610); details: PC12 mutant huntingtin toxicity, final LDH at 4 uM, stronger effect = lower value
# [14] = chitosan synthesis blockers in C. neoformans – flow cytometry, Cibacron Brilliant Red staining (AID 1347148; call rule not given here;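 note: compound exposure lasted three days at 37 degrees C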); details: Cryptococcus neoformans chitosan, stronger effect = lower value; at 99.1 µM unless noted
# [15] = glutamate excitotoxicity neuroprotectants – cell-based, TUNEL DNA degradation staining, MNGlu (AID 1594; call rule not given here); details: motor neurons, glutamate-induced death, at 1 µM, stronger effect = higher value
# [16] = system: Aerobactin synthetase IucA (Klebsiella pneumoniae); experiment: inhibition of K. pneumoniae IucA enzyme – biochemical, Tocris library, absorbance (AID 1345561; call rule not given here;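 note: 100% = enzyme without compound and 0% = no enzyme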); details: purified IucA enzyme assay, absorbance (OD) read-out; stronger effect = lower value;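 tested at 8 µM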
# [17] = measured here: combination with BGB IC40, at 0.05 µM
# [18] = measured here: combination with cisplatin, at 0.5 µM
# [19] = measured here: combination with cisplatin, at 5 µM
# [20] = measured here: combination with BGB at IC20, at 0.5 µM
# [21] = measured here: combination with cisplatin at IC20, at 0.5 µM
# [22] = measured here: combo with BGB at IC20, at 0.5 µM
# [23] = measured here: combo with cisplatin at IC20, at 0.5 µM
# [24] = measured here: inhibition with BGB combination, at 0.05 µM
# [25] = measured here: inhibition with cisplatin combination, at 0.05 µM
# [26] = measured here: BGB combination, at 0.5 µM
# [27] = measured here: BGB combination, at 5 µM
# [28] = measured here: cisplatin combination, at 0.5 µM
# [29] = measured here: cisplatin combination, at 5 µM
# [30] = BGB combination, concentration series, at 5 µM
# [31] = cisplatin combination, concentration series, at 5 µM
# [32] = measured here: combo with BGB IC20
# [33] = measured here: combo with cisplatin IC20
# [34] = cisplatin combination, at 0.5 µM
# [35] = measured here: BGB IC40 combination 0.05 uM, at 0.05 µM
# [36] = measured here: BGB IC40 combination, at 0.05 µM
# [37] = measured here: with BGB IC20 combination, at 0.5 µM
# [38] = measured here: with cisplatin IC20 combination, at 0.5 µM
smiles,measurement,setting,value
CCCCCCNC(=O)n1cc(F)c(=O)[nH]c1=O,inhibition,[1]; at 0.5 µM,-10.6% (inactive) and -21.3% (inactive)
same,inhibition,[1]; [17],-28.1% and 5.33%
same,inhibition,[1]; [18],-15.3% and -53.6%
same,inhibition,[1]; [19],-40% and -9.49%
same,inhibition,[2]; at 0.5 µM,-23.4% (inactive) and -30.5% (inactive)
same,inhibition,[2]; [20],-16.8% and -6.28%
same,inhibition,[2]; [21],-120% and -21%
same,inhibition,[3]; at 0.5 µM,-1.02% (inactive) and -7.18% (inactive)
same,inhibition,[3]; [22],-21.9% and -3.96%
same,inhibition,[3]; [23],21% and -14.9%
same,inhibition,[4]; at 0.5 µM,5.77% (inactive) and 18.7% (inactive)
same,inhibition,[4]; [24],-24.4% and -30.3%
same,inhibition,[4]; [25],-28.4% and -20.9%
same,inhibition,[5]; at 0.5 µM,-18.7% (inactive) and -16.7% (inactive)
same,inhibition,[5]; [18],-15.8% and -16.6%
same,inhibition,[5]; [19],-25.7% and -25.2%
same,inhibition,[6]; at 0.5 µM,-3.42% (inactive) and -19.4% (inactive)
same,inhibition,[6]; [26],-7.14% and -19.3%
same,inhibition,[6]; [27],9.33% and -1.4%
same,inhibition,[6]; [28],-19.1% and -44.2%
same,inhibition,[6]; [29],33.3% and 25.8%
same,inhibition,[7]; [30],34.1% and 35.2%
same,inhibition,[7]; at 0.5 µM,11% (inactive) and 22.4% (inactive)
same,inhibition,[7]; [31],14.4% and 26.3%
same,inhibition,[8],7.08% (inactive) and 16.2% (inactive)
same,inhibition,[8]; [32],-8.62% and 3.35%
same,inhibition,[8]; [33],18.1% and 20.7%
same,inhibition,[9]; at 0.5 µM,-1.98% (inactive) and -19.4% (inactive)
same,inhibition,[9]; [34],-28.3% and -28.4%
same,inhibition,"[9]; cisplatin combination, at 5 µM",-14.4% and -69.9%
same,inhibition,[9]; [35],-34% and -12%
same,inhibition,"[9]; single agent, at 5 µM",6.42% and -7.55%
same,inhibition,[10]; at 0.5 µM,-8.71% (inactive) and -17.6% (inactive)
same,inhibition,"[10]; cisplatin combo, at 5 µM",-32.4% and 29.2%
same,inhibition,[10]; [36],-13.3% and -15%
same,inhibition,[10]; [18],-7.21% and -15.6%
same,inhibition,"[10]; single agent, at 5 µM",54.2% and -12.5%
same,inhibition,[11]; at 0.5 µM,-38.9% (inactive) and -6.62% (inactive)
same,inhibition,[11]; [37],-31.2% and -14.7%
same,inhibition,[11]; [38],-45.1% and -2.6%
same,inhibition,"[11]; single agent, at 0.05 µM",-9.97% and 20.9%
same,inhibition,"[11]; single agent, at 5 µM",-10.7% and 10.5%
CN(CCOc1ccc(CC2SC(=O)NC2=O)cc1)c1ccccn1 (stereo not drawn),SSMD,[12],2.43
same,cell count,[12],7680
same,plate-normalised HSF1 focus index,[12],1.15 (inactive)
CN(C)CCOC(c1ccc(Cl)cc1)c1ccccn1 (stereo not drawn),normalised LDH release,[13],0.839
Cn1cnc([N+](=O)[O-])c1Sc1ncnc2nc[nH]c12,inhibition,[1]; at 0.5 µM,-1.99% (inactive) and -33.4% (inactive)
same,inhibition,[1]; [17],-14.2% and -22.8%
same,inhibition,[1]; [18],-2.77% and -51.2%
same,inhibition,[1]; [19],10.1% and -28.7%
same,inhibition,[2]; at 0.5 µM,-39.2% (inactive) and -50.5% (inactive)
same,inhibition,[2]; [20],-37.7% and -16.5%
same,inhibition,[2]; [21],-43.1% and -68.9%
same,inhibition,[3]; at 0.5 µM,-1.96% (inactive) and 2.76% (inactive)
same,inhibition,[3]; [22],-3.82% and 4.08%
same,inhibition,[3]; [23],-5.61% and 15.3%
same,inhibition,[4]; at 0.5 µM,39.3% (inactive) and 42.9% (inactive)
same,inhibition,[4]; [24],-15.3% and -18.7%
same,inhibition,[4]; [25],-7.01% and -1.15%
same,inhibition,[5]; at 0.5 µM,-16.6% (inactive) and -22.7% (inactive)
same,inhibition,[5]; [18],-17.1% and -11.6%
same,inhibition,[5]; [19],-20.9% and -25.4%
same,inhibition,[6]; at 0.5 µM,-2.35% (inactive) and 8.87% (inactive)
same,inhibition,[6]; [26],-11.4% and 6.51%
same,inhibition,[6]; [27],17.6% and 21.4%
same,inhibition,[6]; [28],-16% and 2.87%
same,inhibition,[6]; [29],26.8% and 35.6%
same,inhibition,[7]; [30],90.9% and 88.9%
same,inhibition,[7]; at 0.5 µM,37.4% (inactive) and 50.2% (inactive)
same,inhibition,[7]; [31],96.5% and 101%
same,inhibition,[8],-1.25% (inactive) and 13.6% (inactive)
same,inhibition,[8]; [32],5.14% and 24.1%
same,inhibition,[8]; [33],-7.22% and 6.12%
same,inhibition,[9]; at 0.5 µM,-16.8% (inactive) and 4.68% (inactive)
same,inhibition,[9]; [34],-15.8% and -6.89%
same,inhibition,"[9]; cisplatin combination, at 5 µM",-45.6% and -9.16%
same,inhibition,[9]; [35],2.92% and 62.8%
same,inhibition,"[9]; single agent, at 5 µM",-13.5% and -5.72%
same,inhibition,[10]; at 0.5 µM,-11.9% (inactive) and -11.3% (inactive)
same,inhibition,"[10]; cisplatin combo, at 5 µM",4.98% and -8.51%
same,inhibition,[10]; [36],-6.18% and -2.54%
same,inhibition,[10]; [18],-8.48% and -16.8%
same,inhibition,"[10]; single agent, at 5 µM",-19.3% and -29.9%
same,inhibition,[11]; at 0.5 µM,-10.1% (inactive) and 15.6% (inactive)
same,inhibition,[11]; [37],23.3% and -13%
same,inhibition,[11]; [38],-26.8% and 29.9%
same,inhibition,"[11]; single agent, at 0.05 µM",10.6% and 46.1%
same,inhibition,"[11]; single agent, at 5 µM",25.6% and 21%
Cc1ccc(S(=O)(=O)NC(=O)NN2CCCCCC2)cc1,fold fluorescence,[14],4.87 [at 160.6 µM] (inactive)
CCN(CC)CCNC(=O)c1ccc(N)cc1,fold fluorescence,[14],4.18 [at 212.5 µM] (inactive)
CC(N=C(NC#N)Nc1ccncc1)C(C)(C)C (stereo not drawn),fold fluorescence,[14],3.41 [at 203.8 µM] (inactive)
CCCCNC(=O)NS(=O)(=O)c1ccc(C)cc1,fold fluorescence,[14],3.24 [at 184.9 µM] (inactive)
OCCN1CCN(CCCN2c3ccccc3Sc3ccc(Cl)cc32)CC1,normalised LDH release,[13],0.608
O=C(CCCN1CC=C(n2c(=O)[nH]c3ccccc32)CC1)c1ccc(F)cc1,protection,[15],35% (active)
O=C1[C@H](CC[C@H](O)c2ccc(F)cc2)[C@@H](c2ccc(O)cc2)N1c1ccc(F)cc1,SSMD,[12],0.185
same,cell count,[12],6580
same,plate-normalised HSF1 focus index,[12],1.01 (inactive)
C[C@]12CCC(=O)C=C1CC[C@@H]1[C@@H]2[C@@H](O)C[C@@]2(C)[C@H]1CC[C@]2(O)C(=O)CO,SSMD,[12],2.5
same,cell count,[12],6980
same,plate-normalised HSF1 focus index,[12],1.13 (inactive)
CC(C)(C)NC[C@H](O)COc1nsnc1N1CCOCC1,remaining activity,[16],95.7% (inactive)
COc1ccc([C@@H]2Sc3ccccc3N(CCN(C)C)C(=O)[C@@H]2OC(C)=O)cc1,remaining activity,[16],113% (inactive)
CCCCCCCCCCC[C@@H](C[C@@H]1OC(=O)[C@H]1CCCCCC)OC(=O)[C@H](CC(C)C)NC=O,remaining activity,[16],84.7% (inactive)
